Peg3 promoter: Peg3 promoter activity inhibition; HeLa PEG-Prom luciferase reporter, luminescence, overnight; inhibition, % at 20 µM; actives 1.7% (n = 360,000); AID 588405;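 active = inhibition of at least 50% at 20 µM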
Shn3 3UTR inh: Schnurri-3 reporter inhibition in Clone20 osteoblasts; Clone20 osteoblast Shn3 3'UTR firefly luciferase, 24 h; inhibition, % at 12.5 µM; actives 0.52% (n = 360,000);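 active = mean inhibition of at least 75% with every replicate also reaching 75%; inconclusive = mean inhibition at least 75% but some replicate below; inactive = mean inhibition below 75%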;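 also: 0% = median of neutral control wells and 100% = pilot-screen positive control compound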
MITF TRPM1 inh: MITF TRPM1 promoter inhibition in SK-MEL-5 cells; actives 0.83% (n = 330,000); AID 488899; inhibition, % at 12.5 µM; SK-MEL-5 TRPM1 promoter luciferase, 24 h;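 active = mean inhibition across replicates of 60% or more, whatever share of single replicates reaches that level; inconclusive = some that reach 60%, reason not given; inactive = mean inhibition across replicates below 60%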
CF NFkB block: cystic fibrosis NF-kB activation inhibition. KKLEB NF-kB-GFP reporter, PAF-induced, GFP fluorescence overnight. inhibition, % at 5 µM. actives 0.86% (n = 360,000). AID 588850;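 active = at least 50% inhibition at 5 µM, scaled per plate between neutral and stimulator controls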;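 also: PAF is a Pseudomonas aeruginosa culture filtrate used as stimulus; plate controls were PAF-stimulated DMSO wells for no effect and unstimulated DMSO wells for full effect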
KKLEB cytotox: reduces viability of KKLEB cystic fibrosis airway cells. KKLEB CF airway cells viability, ATPlite luminescence, overnight; active compounds read low; cells stimulated with P. aeruginosa culture filtrate. activity change (cytotoxicity), % at 5 µM. actives 0.36% (n = 360,000);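 active = corrected activity change at or below -50% at 5 µM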
LMP1 NFkB inh: reduces LMP1-driven NF-kappaB luciferase signal; LMP1-induced NF-kappaB luciferase reporter cells, luminescence; actives 0.69% (n = 350,000); inhibition, % at 12.5 µM; AID 504558; in the data active = inhibition above about 41%; inconclusive = no clear call, values can overlap the other calls;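 also: 0% = neutral control wells and 100% = reference inhibitor control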
CF NFkB inh conf: CF NF-kB inhibition confirmation, single concentration; shares compounds with CF NFkB block; KKLEB CF airway cells, PAF-induced NF-kB-GFP fluorescence, overnight; inhibition, % at 5 µM; actives 64% (n = 1,300); AID 602472; in the data active = inhibition above about 40%;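 also: stimulus PAF is a Pseudomonas aeruginosa filtrate and not platelet activating factor; plate controls were DMSO wells with stimulus for no effect and unstimulated DMSO wells for full effect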
Numbers without * were called inactive; ? = inconclusive; · = no result shown. A selection: hits, their analogues and other compounds. The true share with any hit is near 2.9%.

SMILES | Peg3 promoter | Shn3 3UTR inh | MITF TRPM1 inh | CF NFkB block | KKLEB cytotox | LMP1 NFkB inh | CF NFkB inh conf
Cc1ccccc1CSCC(=O)N1CCN(c2ccccc2)CC1 | -93 | 11 | -9 | 2 | -10 | -2 | ·
Cc1nnc(SCC(=O)N2CCC(c3noc4ccc(F)cc34)CC2)s1 | 2 | 28 | 3 | 64* | -14 | ? | 90*
CCOC(=O)C1CCN(c2cc3c(cc2NC(=O)c2ccc(OC)c(OC)c2)n(C)c(=O)n3C)CC1 | 45 | 15 | 5 | 54* | 9 | 9 | 23
CCc1nc2ccc(C(=O)NCCCn3ccnc3)cn2c1N(C)Cc1nccs1 | 4 | 2 | · | -20 | -14 | · | ·
CC(C)(CN1CCCN(CC(C)(C)C(=O)O)C1=O)C(=O)O | -15 | -15 | · | 3 | -10 | -7 | ·
COc1ccccc1/C=C1\SC(=S)N(CCC(=O)NCCc2ccc(O)cc2)C1=O | 40 | 1 | -1 | 2 | -9 | 4 | ·
CN(C)c1ccc(C(C(=O)NC2CCCCC2)N(Cc2ccco2)C(=O)c2snc(C(N)=O)c2N)cc1 (centres undefined) | 41 | 8 | -11 | 88* | -44 | 10 | 79*
CCc1nc2c(OCc3ccc(F)c(F)c3)cccn2c1N(C)C(=O)c1ccc(OC)cc1 | 10 | 4 | · | -9 | -6 | · | ·
Cc1ccc(S(=O)(=O)N2c3cc(C)ccc3OCC2C(C)(C)C)cc1 (centres undefined) | 42 | 76 | 5 | 30 | -9 | 9 | ·
CCN(CC(=O)Nc1ccc(NC(C)=O)cc1)C(=O)c1ccc(N(C)S(=O)(=O)c2ccc(C)cc2)cc1 | -5 | -18 | 14 | -14 | 14 | -4 | ·
NC(=S)n1[nH]c(-c2ccc([N+](=O)[O-])cc2)c(N=Nc2ccccc2[N+](=O)[O-])c1=O | -5 | 9 | 8 | -38 | 4 | -2 | ·
C[C@@]12C(=O)Nc3cc(Cl)ccc3C(=O)N1[C@H]1c3ccccc3OC[C@@H]1[C@@H]2c1ccccc1 | 12 | 24 | 15 | 27 | -14 | -7 | ·
C/C(=N/Nc1ccccc1[N+](=O)[O-])c1ccc([N+](=O)[O-])cc1 | 1 | -60 | -1 | 51* | -38 | 7 | 24
Nc1cc2c(cc1Br)[nH]c(=O)c1ccccc12 | -7 | 83 | 93* | 58* | -14 | -109 | -59
CN(C)CCN1CCN(C2CN(Cc3ccc([N+](=O)[O-])cc3)S(=O)(=O)C2)CC1 (centres undefined) | -17 | 3 | · | 4 | 7 | · | ·
COc1ccc(CCNC(=O)c2c(O)c3c([nH]c2=O)CCCC3)cc1 | 11 | -24 | 4 | 51* | -36 | -4 | 36
Cc1ccc(-c2onc3ccc(C(=O)/C=C/N(C)C)cc23)cc1 | -28 | 4 | -10 | 68* | -3 | -14 | 47*
CCOC(=O)C1=C(CC)Nc2ccccc2N=C1NC(=O)c1oc2ccccc2c1C | 64* | 57 | 23 | 76* | -9 | -4 | 95*
C[C@@H]1CN([C@H](C)CO)C(=O)c2cc(C3=CCCCC3)cnc2O[C@@H]1CN(C)Cc1ccccc1C(=O)O | -6 | -19 | · | 0 | -4 | 0 | ·
Cc1ccsc1-c1cc2nc(Nc3ccc(F)cc3)n(C)c(=O)c2s1 | -87 | -2 | · | -6 | 5 | · | ·
COc1ccc(CCN(C)c2ccc(S(=O)(=O)N3CCCC3)cn2)cc1OC | 17 | 17 | 8 | 9 | -3 | 2 | ·
Cc1ccc(C(=O)c2ccccc2C(=O)OCC(=O)NCCc2ccc(Cl)cc2Cl)cc1 | -11 | 20 | 2 | -12 | -3 | 1 | ·
CCOc1ccc(Nc2ncnc3ccc([N+](=O)[O-])cc23)cc1 | 12 | 9 | -7 | 75* | -14 | ? | 87*
CC(=O)Nc1cccc(C(=O)/C=C/c2ccc(Br)cc2)c1 | 101* | 9 | 39 | 78* | -16 | 4 | -69
O=C(NCc1ccccc1)c1nc(S(=O)(=O)Cc2ccccc2)ncc1Cl | 105* | 94* | 49 | 87* | -30 | -14 | 66*
SMILES | Peg3 promoter | Shn3 3UTR inh | MITF TRPM1 inh | CF NFkB block | KKLEB cytotox | LMP1 NFkB inh | CF NFkB inh conf
O=S(=O)(c1ccc(Br)cc1)c1cnc2ccccc2n1 | 33 | 0 | 8 | 57* | -20 | 1 | 49*
CCOC(=O)c1c(NC(=O)Cc2cccs2)sc(C(=O)NC2CCCCC2)c1C | 6 | 15 | 13 | 51* | -29 | -27 | 19
N#CC1=C(N)OC2=C(C(=O)CCC2)[C@]12C(=O)N(CC(N)=O)c1ccccc12 | 17 | -6 | -1 | 10 | 0 | -4 | ·
CC1=CC(C)(C)Nc2ccc(OC(=O)CCN3C(=O)c4ccccc4C3=O)cc21 | 104* | 53 | 22 | 71* | 5 | -20 | -24
CCCCOc1ccc(S(=O)(=O)NC(=O)C2(C)CCN2C(=O)CCc2ccccc2)cc1 (centres undefined) | 6 | -8 | · | 0 | 1 | · | ·
COc1ccc(CCNS(=O)(=O)c2ccc(C3CNC(=O)C3)cc2)cc1OC (centres undefined) | -3 | -1 | -3 | -1 | 8 | 0 | ·
CC(c1ccccc1)N1C(=O)c2ccc(C(=O)Nc3ccc(Br)cc3C(=O)O)cc2C1=O (centres undefined) | 10 | 4 | -3 | 60* | -4 | -1 | 44*
Cc1ccc2nc(N3C(=O)C(O)=C(C(=O)c4ccc(C)o4)C3c3ccc(O)cc3)sc2c1 (centres undefined) | -7 | -19 | 9 | -18 | -10 | -4 | ·
Nc1cc2c(cc1Br)-c1ccccc1C2=NO | -315 | -58 | -20 | 50* | 10 | -7 | 61*
CC(OC(=O)/C=C/c1ccc2ccccc2n1)C(=O)N(C)c1ccccc1 (centres undefined) | -5 | -65 | 11 | 22 | -34 | 3 | ·
Cc1nc2sc(C(N)=O)c(N)c2c2c1CCCC2 | -28 | 15 | 19 | 70* | 7 | 51* | 98*
O=C(CN1C(=O)NC2(CCCc3ccccc32)C1=O)c1ccc(F)c(F)c1 (centres undefined) | -7 | 32 | -3 | 56* | -39 | 7 | 11
CCC(C)NC(=O)c1nc2c(nnn2Cc2ccccc2Cl)c(=O)[nH]1 (centres undefined) | -3 | -20 | 3 | -13 | 4 | 8 | ·
CCOC(=O)c1cc2c(c(CCO)n1)[C@@H](CCO)N(S(=O)(=O)C(C)(C)C)C2 | -13 | -8 | -5 | -21 | 22 | -7 | ·
CC(C)(C)c1ccc(C(=O)O/N=C(\N)Cc2cccs2)cc1 | 6 | -49 | · | 61* | -21 | -17 | 18
Nc1ccn([C@@H]2O[C@H](C(=O)NCC(F)(F)F)[C@@H](O)[C@H]2O)c(=O)n1 | -28 | -3 | · | -8 | 6 | · | ·
COc1cc(Br)c(C(=O)c2nccc3cc(OC)c(OC)cc23)cc1OC | 8 | 8 | 14 | 60* | -14 | -4 | 14
OC(c1ccccc1)(c1nc(-c2cc3ccccc3o2)cs1)C(F)(F)F (centres undefined) | -7 | -6 | · | -9 | 17 | · | ·
CCCC(=O)O[C@]1(C(=O)CCl)[C@@H](C)C[C@H]2[C@@H]3CCC4=CC(=O)C=C[C@]4(C)[C@@]3(F)C(=O)C[C@@]21C | -2 | 5 | -11 | 91* | -3 | 11 | 2
Cc1ccccc1OCc1nc2ccccc2c(=O)n1/N=C/c1cn[nH]c1-c1ccccc1 | 40 | -39 | -26 | 28 | -5 | 1 | ·
CC(C)CCNC(=O)c1cc(S(=O)(=O)N2CCC3(CC2)OCCO3)ccc1F | 12 | 3 | · | 9 | 8 | 5 | ·
